Screens from PubChem BioAssay.
Sampled rows, rich in hits. Any-hit rate of the full collection: about 22%.
F-actin modifier = modifiers of F-actin cytoskeleton organization, primary screen, imaging, HUVEC, phalloidin staining, high-content imaging; HUVEC TNFa F-actin phalloidin imaging; 0.18% of 91,000 active; AID 836, 2007; inhibition, % at 2 µM;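 active = inhibition above the batch mean plus 3 SD and confirmed as a hit by visual image inspection, cut at about 30% in these data, passing the limit was not always enough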
CYP2C9 inh = blockers of cytochrome P450 2C9 activity – biochemical, luminescence, ADME assay, primary screen; P11712; CYP2C9 Supersomes, luciferin-H conversion; inhibition, % at 5 µM; 20% of 96,000 active;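 active = blocking of liver enzyme CYP2C9 beyond about 50% at 5 µM, limit read from the data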
Target sequence (P11712 whole entry, looked up): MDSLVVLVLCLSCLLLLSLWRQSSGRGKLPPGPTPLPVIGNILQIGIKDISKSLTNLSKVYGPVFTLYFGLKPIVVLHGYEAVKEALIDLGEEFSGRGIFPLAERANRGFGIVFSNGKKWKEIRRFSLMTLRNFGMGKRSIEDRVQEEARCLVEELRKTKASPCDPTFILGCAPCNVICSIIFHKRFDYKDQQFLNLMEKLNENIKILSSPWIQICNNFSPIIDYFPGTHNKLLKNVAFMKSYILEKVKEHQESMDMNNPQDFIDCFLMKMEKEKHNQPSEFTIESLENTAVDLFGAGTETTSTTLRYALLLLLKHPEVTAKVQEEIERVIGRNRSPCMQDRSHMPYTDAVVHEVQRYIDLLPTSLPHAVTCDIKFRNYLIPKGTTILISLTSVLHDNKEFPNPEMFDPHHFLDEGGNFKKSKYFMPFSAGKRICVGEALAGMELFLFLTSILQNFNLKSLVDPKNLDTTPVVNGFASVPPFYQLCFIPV
E-sel TNF inh = E-selectin induction blockers in HUVEC – imaging, immunofluorescence, high content, primary screen; 0.71% of 120,000 active; inhibition, % at 2 µM; HUVEC TNFa-induced E-selectin immunofluorescence; AID 1246, 2008;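 active = inhibition above the batch mean plus 3 SD, and confirmed as a hit on visual image review, cut at about 43% in these data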;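 also: 0% = TNF-stimulated DMSO wells and 100% = unstimulated control wells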
CYP2C19 activ = human CYP2C19 activators, primary screen, biochemical, luminescence. Cytochrome P450 2C19 (Homo sapiens), P33261. recombinant CYP2C19, luciferin-H EGE luminescence; stronger effect = higher value; 0 = fully inhibited enzyme, 1 = untreated enzyme. activation factor at 5 µM. 96,000 tested, under 10 active. AID 1025, 2008;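 active = activation factor of at least 2 at 5 µM in the primary screen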;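 also: 0 = wells with 2.5 mM tranylcypromine and 1 = vehicle-only wells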
CYP2C9 activ = human CYP2C9 activators, primary screen, biochemical, luminescence | Cytochrome P450 2C9 (Homo sapiens), P11712 | AID 1024, 2008 | activation factor at 5 µM | 1.4% of 96,000 active | recombinant CYP2C9, luciferin-H conversion; stronger effect = higher value; factor 1 = untreated enzyme, 0 = blocked;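 active = activation factor of 2 or more for CYP2C9 at a 5 µM dose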;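 also: 0 = sulfaphenazole-blocked wells and 1 = vehicle-only wells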
CYP2C19 inhib = blockers of cytochrome P450 2C19 activity – biochemical, luminescence, ADME assay, primary screen; P33261; CYP2C19 Supersomes, luciferin-H EGE luminescence, 30 min; inhibition, % at 5 µM; 21% of 96,000 active; AID 778, 2007;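 active = CYP2C19 inhibition above a set limit at 5 µM in the primary screen, cut at about 50% in these data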;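 also: plate controls were negative control wells for no effect and 2.5 mM tranylcypromine positive control for full effect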
* hit, by the source's call; x = not tested or not shown.

SMILES | F-actin modifier | CYP2C9 inh | E-sel TNF inh | CYP2C19 activ | CYP2C9 activ | CYP2C19 inhib
O=C(C1CCCO1)N1N=C(c2ccc(Br)cc2)CC1c1ccco1 (stereo not given) | x | x | -23 | x | x | x
Cc1ccccc1N1CCN(Cc2c[nH]c3ccccc23)CC1 | 1 | 20 | -6 | 0.4 | 0.8 | 56*
COc1cccc(Oc2nnnn2-c2ccccc2)c1 | -14 | 25 | -17 | 0.4 | 0.8 | 60*
CCOC(=O)c1cccc(Nc2ncnc3ccc(C)cc23)c1 | -21 | 50 | -37 | 0.4 | 0.5 | 56*
CC1=CC(C)(C)N2C(=O)C3(C(C#N)=C(N)Oc4cc(O)ccc43)c3cccc1c32 (stereo not given) | 3 | 51* | 22 | 0.7 | 0.5 | 32
CCn1c(NCc2ccc(N(C)C)cc2)nc2ccccc21 | 11 | -16 | -4 | 0.3 | 1.2 | 72*
Nc1nonc1-c1nc2ccccc2n1CC(=O)N/N=C\c1ccc(-c2ccc(Cl)cc2)o1 | -10 | -1 | 8 | 1.1 | 1 | -10
Cc1c(C(=O)NC2=NCCS2)oc2ccccc12 | -5 | 12 | -35 | 0.4 | 0.9 | 61*
COCCn1c(SCC(=O)Nc2ccccc2OC)nc2ccccc21 | x | x | -25 | x | x | x
Cc1cc(N2CCCC2=O)cc(C)c1S(=O)(=O)NCCOc1ccccc1 | 3 | 92* | 0 | 0.1 | 0.1 | 88*
COc1ccc(S(=O)(=O)N2CC(O)CC2C(=O)OCC(=O)Nc2ccc(Cl)cn2)cc1 (stereo not given) | 4 | -7 | x | 0.3 | 1.1 | 74*
Cc1ccc2nc(Cn3cc(C(F)(F)F)ccc3=O)cc(=O)n2c1 | x | x | -37 | x | x | x
COc1ccccc1NC(=O)C1=C(C)NC(=O)NC1c1cc(C)cs1 (stereo not given) | x | x | -4 | x | x | x
O=C(NCCCn1ccnc1)C(Cc1ccccc1)N1C(=O)c2ccccc2C1=O (stereo not given) | 1 | 62* | x | 0.4 | 0.4 | 64*
Cc1cccc(-n2ncc3c(N4CCC(C)CC4)ncnc32)c1 | 8 | 96* | x | 0.3 | 0 | 71*
CCOC(=O)C1=C(C)Nc2nnnn2C1c1c[nH]c2ccccc12 (stereo not given) | 22 | 84* | 2 | 0.1 | 0.2 | 90*
O=C(O)c1ccc(F)c(S(=O)(=O)Nc2ccccc2Cl)c1 | 3 | -2 | -16 | 1 | 1 | 1
CCn1ncc(NC(=O)Nc2cccc(C(F)(F)F)c2)c1C(N)=O | -24 | -2 | 20 | 1.1 | 1 | -12
O=C(CSc1nc(-c2ccc(F)cc2)cc(C(F)(F)F)n1)NCc1ccco1 | 13 | x | 6 | x | x | x
CC1CCCC(NC(=O)c2ccc3c(c2)N(Cc2ccccc2)C(=O)CS3=O)C1C (stereo not given) | x | 76* | 12 | 0.6 | 0.2 | 42
CCOC(=O)Nc1cc(OC)c(OC)cc1Cc1nccc2cc(OC)c(OC)cc12 | 8 | 62* | -1 | 0.2 | 0.4 | 85*
CCOC(=O)c1nn(-c2sc(C(=O)OC)c(C)c2C(=O)OC)cc1O | 2 | 61* | 4 | 0 | 0.4 | 100*
COc1cc(C=O)ccc1OS(=O)(=O)c1ccc(NC(C)=O)cc1 | x | x | 13 | x | x | x
Cn1c(C(=O)N(Cc2ccccc2)Cc2ccccn2)cc2sccc21 | -19 | 91* | -2 | 0.1 | 0.1 | 88*
O=C(OC(C(=O)Nc1ccc(Cl)cc1C(F)(F)F)c1ccccc1)C1=COCCO1 (stereo not given) | x | x | 7 | x | x | x
SMILES | F-actin modifier | CYP2C9 inh | E-sel TNF inh | CYP2C19 activ | CYP2C9 activ | CYP2C19 inhib
CC(=O)NCCc1csc(-c2ccccc2)n1 | -25 | x | -2 | x | x | x
CC(C)NC(=O)c1cc2ccccc2o1 | 2 | x | 11 | x | x | x
COc1ccc(S(=O)(=O)N2CCCC(C(=O)N3CCOCC3)C2)cc1C (stereo not given) | -2 | -116 | 1 | 0.6 | 2.2* | 36
Cn1c(=O)cc(NCc2ccccc2)[nH]c1=O | x | -10 | -7 | 1.2 | 1.1 | -16
CC(C(=O)NCCCN1CCOCC1)n1cccc1C(=O)c1ccccc1 (stereo not given) | 2 | x | 26 | x | x | x
O=C(NCc1cccnc1)C1CCN(S(=O)(=O)c2cccnc2)CC1 | -3 | 3 | -37 | 0.9 | 1 | 13
CCn1nc(C)c(/C=N/NC(=O)c2ccoc2C)c1C | 15 | 14 | -13 | 0.6 | 0.9 | 39
COc1cccc(-c2nc(CS(=O)(=O)CC(=O)NCc3ccccc3OC)c(C)o2)c1 | 12 | x | x | x | x | x
Cc1ccc(CSc2nnc(-c3cccs3)n2C)cc1 | -28 | x | 0 | x | x | x
Cc1ccccc1-c1nnn(CC(=O)Nc2ccc3c(c2)OCCO3)n1 | x | x | 0 | x | x | x
O=C(CSc1nnc(Cc2ccc3c(c2)OCO3)n1C1CCCCC1)NC1CCCC1 | 2 | x | -21 | x | x | x
O=C(CCCCCn1c(SCc2ccncc2)nc2ccccc2c1=O)NCc1ccco1 | 0 | x | 3 | x | x | x
CCc1ccc(N2CC(C(=O)Nc3cccnc3)CC2=O)cc1 (stereo not given) | -10 | 74* | 63* | 0.4 | 0.3 | 58*
CCc1ccc(NC(=S)NC2CC3CCCC(C2)N3Cc2cccs2)cc1 (stereo not given) | -7 | 30 | -57 | 0.7 | 0.7 | 30
Cc1ccc(Nc2cccccc2=O)cc1 | -28 | 36 | 9 | 0.2 | 0.6 | 75*
c1ccc(-c2csc3ncnc(NCCN4CCOCC4)c23)cc1 | -10 | 11 | -4 | 0.8 | 0.9 | 20
CCOc1ccccc1N1CCN(C(=O)c2cc[n+]([O-])cc2)CC1 | -1 | -6 | 2 | 0.2 | 1.1 | 80*
COc1ccccc1-n1c(C)nnc1SCC(N)=O | 5 | -5 | -12 | 1 | 1.1 | 3
COc1ccc(NC(=O)Cc2cccs2)c(OC)c1 | x | 10 | -13 | 0.2 | 0.9 | 79*
CCOc1cc2c(C#N)c(N3CCNCC3)nc(N)c2c(N)n1 | 8 | 49 | 4 | 0.8 | 0.5 | 23
CC(C)CC(=O)Nc1ccc(S(=O)(=O)NCc2ccco2)cc1 | -16 | 46 | 7 | 1.1 | 0.5 | -7
CC1CCCN(C(=O)C2CCN(S(=O)(=O)c3cccc4cccnc34)CC2)C1 (stereo not given) | 3 | -228 | x | 0.5 | 3.3* | 49
COc1cc(C)ccc1NC(=O)c1ccc(S(=O)(=O)N2CCOCC2)cc1 | 6 | -189 | 5 | 1.1 | 2.9* | -6
COC(=O)c1ccc(CSc2nc3c(cnn3-c3ccc(F)cc3)c(=O)[nH]2)o1 | 1 | x | 16 | x | x | x
Fc1ccc(NC(=S)Nc2nccs2)cc1 | x | x | -26 | x | x | x
O=C(c1c(F)c(F)c(F)c(F)c1F)N1CCc2ccccc21 | -7 | x | -13 | x | x | x
COc1cc(NC(=O)CSCC(=O)Nc2cccc(C(F)(F)F)c2)c(Cl)cc1Cl | -1 | 50* | 0 | 0.7 | 0.5 | 31
